Source: the supplement of paper PMC9446081
± gives the standard deviation of the averaged measurements.

Molecular target: T1, MurD (UniProt P14900)
T1 sequence (whole entry): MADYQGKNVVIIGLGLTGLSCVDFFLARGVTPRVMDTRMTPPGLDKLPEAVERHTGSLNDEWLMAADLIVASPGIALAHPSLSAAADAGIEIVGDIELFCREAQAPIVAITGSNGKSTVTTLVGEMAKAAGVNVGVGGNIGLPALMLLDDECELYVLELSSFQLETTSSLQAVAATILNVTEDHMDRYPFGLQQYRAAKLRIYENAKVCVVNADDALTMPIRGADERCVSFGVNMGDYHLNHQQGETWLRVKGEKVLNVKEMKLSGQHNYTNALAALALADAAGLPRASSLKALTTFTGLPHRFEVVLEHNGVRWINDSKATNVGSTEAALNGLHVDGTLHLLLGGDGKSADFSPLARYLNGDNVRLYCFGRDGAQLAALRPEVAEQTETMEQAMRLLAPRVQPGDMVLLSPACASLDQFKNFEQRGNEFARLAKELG
Test: relative enzymatic activity vs untreated control (fraction); higher = less inhibition
Conditions: 100 µM; incubation time: 2 h at 37 C
Description: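 In vitro enzymatic inhibition assays (ProFoldin kits) for 12 purified essential E. coli enzymes or complexes, each treated with 218 active antibacterial compounds at 100 µM for 2 h at 37°C. Read-outs were fluorescence or absorbance (phosphate detection, dye binding), converted to activity via standard curves and expressed relative to untreated DMSO controls.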

| Structure (SMILES) | relative enzymatic activity |
| --- | --- |
| Cc1cn(C2CC(N=[N+]=[N-])C(CO)O2)c(=O)[nH]c1=O (centres undefined) | 0.573 ± 0.35 |
| CCOC(=O)OC(C)OC(=O)C1N2C(=O)C(NC(=O)C(N)c3ccccc3)C2SC1(C)C.Cl (centres undefined) | 0.598 ± 0.42 |
| Cn1nnnc1SCC1=C(C(=O)[O-])N2C(=O)C(NC(=O)C(O)c3ccccc3)C2SC1.[Na+] (centres undefined) | 0.636 ± 0.44 |
| CNC1C(OC2C(OC3C(O)C(O)C(NC(=N)N)C(O)C3NC(=N)N)OC(C)C2(O)CO)OC(CO)C(O)C1O.O=S(=O)(O)O (centres undefined) | 0.65 ± 0.44 |
| CON=C(C(=O)NC1C(=O)N2C(C(=O)OCOC(=O)C(C)(C)C)=C(C=Cc3scnc3C)CSC12)c1csc(N)n1 (centres undefined) | 0.568 ± 0.41 |
| COC1(NC(=O)C(C(=O)[O-])c2ccc(O)cc2)C(=O)N2C(C(=O)[O-])=C(CSc3nnnn3C)COC21.[Na+].[Na+] (centres undefined) | 0.584 ± 0.39 |
| Nc1c2ccccc2nc2ccccc12 | 0.589 ± 0.38 |
| O=C1OC(=O)[C@H]2[C@@H]1[C@H]1CC[C@H]2O1 | 0.606 ± 0.38 |
| CC(=O)On1cc(F)c(=O)[nH]c1=O | 0.464 ± 0.59 |
| N[C@@H](C(=O)N[C@@H]1C(=O)N2C(C(=O)O)=C(Cl)CS[C@H]12)c1ccccc1 | 0.579 ± 0.39 |
| CC1(C)S[C@@H]2[C@H](NC(=O)[C@H](NC(=O)N3CCNC3=O)c3ccccc3)C(=O)N2[C@H]1C(=O)O | 0.583 ± 0.4 |
| COc1ccc(Cc2cnc(N)nc2N)cc1OC | 0.583 ± 0.39 |
| CN1CCN(c2c(F)cc3c(=O)c(C(=O)O)cn4c3c2OCN4C)CC1 | 0.624 ± 0.43 |
| O=C(O)c1cn(C2CC2)c2cc(N3CCNCC3)c(F)cc2c1=O | 0.576 ± 0.41 |
| COc1cc(Cc2cnc(N)nc2N)cc(OC)c1OC | 0.589 ± 0.4 |
| C[C@H]1[C@H](NC(=O)/C(=N\OC(C)(C)C(=O)O)c2csc(N)n2)C(=O)N1S(=O)(=O)O | 0.623 ± 0.45 |
| CC(N)O.Cc1cc(CC(C)CC(C)(C)C)n(O)c(=O)c1 (centres undefined) | 0.636 ± 0.43 |
| COc1cc2c(cc1OC)C(=O)C(CC1CCN(Cc3ccccc3)CC1)C2.Cl (centres undefined) | 0.456 ± 0.32 |
| CON=C(C(=O)NC1C(=O)N2C(C(=O)O)=C(C[N+]3(C)CCCC3)CSC12)c1csc(N)n1.[Cl-] (centres undefined) | 0.568 ± 0.37 |
| CCn1cc(C(=O)O)c(=O)c2cc(F)c(N3CCNC(C)C3)c(F)c21.Cl (centres undefined) | 0.577 ± 0.38 |

| Structure (SMILES) | relative enzymatic activity |
| --- | --- |
| O=c1[nH]c(=O)n(C2CC(O)C(CO)O2)cc1F (centres undefined) | 0.597 ± 0.4 |
| CN(C)c1ccc(O)c2c1CC1CC3C(N(C)C)C(O)=C(C(N)=O)C(=O)C3(O)C(O)=C1C2=O.Cl (centres undefined) | 0.602 ± 0.4 |
| C=C1c2cccc(O)c2C(=O)C2=C(O)C3(O)C(=O)C(C(N)=O)=C(O)C(N(C)C)C3C(O)C12.Cl (centres undefined) | 0.62 ± 0.43 |
| CO/N=C(\C(=O)N[C@@H]1C(=O)N2C(C(=O)O)=C(CSc3nnnn3C)CS[C@H]12)c1csc(N)n1 | 0.611 ± 0.42 |
| Nc1nc(C(=CCC(=O)O)C(=O)NC2C(=O)N3C(C(=O)O)=CCSC23)cs1 (centres undefined) | 0.575 ± 0.39 |
| NCCONC(=O)[C@@H]1CC[C@@H]2CN1C(=O)N2OS(=O)(=O)O | 0.562 ± 0.36 |
| CC[C@H]1OC(=O)C[C@@H](O)[C@H](C)[C@@H](O[C@@H]2O[C@H](C)C[C@H](N(C)C)[C@H]2O)[C@@H](CC=O)C[C@@H](C)C(=O)/C=C/[C@]2(C)O[C@H]2[C@@H]1C | 0.55 ± 0.38 |
| N[C@@H](C(=O)N[C@@H]1C(=O)N2C(C(=O)O)=C(Cl)CC[C@H]12)c1ccccc1 | 0.603 ± 0.4 |
| CO/N=C(\C(=O)N[C@@H]1C(=O)N2C(C(=O)O)=C(C)CS[C@H]12)c1csc(N)n1 | 0.613 ± 0.43 |
| NCC1OC(OC2C(N)CC(N)C(OC3OC(CO)C(O)C(N)C3O)C2O)C(N)CC1O (centres undefined) | 0.611 ± 0.4 |
| NC(=O)N/N=C/c1ccc([N+](=O)[O-])o1 | 0.507 ± 0.66 |
| Cc1nnc(SCC2=C(C(=O)[O-])N3C(=O)C(NC(=O)Cn4cnnn4)C3SC2)s1.[Na+] (centres undefined) | 0.612 ± 0.43 |
| CCC=C(C(=O)NC1C(=O)N2C(C(=O)OCOC(=O)C(C)(C)C)=C(COC(N)=O)CSC12)c1csc(N)n1.Cl (centres undefined) | 0.576 ± 0.37 |
| CC(O)C1C(=O)N2C(C(=O)O)=C(SC3CNC(C(=O)N(C)C)C3)C(C)C12 (centres undefined) | 0.487 ± 0.33 |
| CN(C)C1C(O)=C(C(N)=O)C(=O)C2(O)C(O)=C3C(=O)c4c(O)cccc4C(C)(O)C3CC12.Cl (centres undefined) | 0.627 ± 0.43 |
| Cc1cc(=O)c(C(=O)N[C@@H](C(=O)N[C@@H]2C(=O)N3C(C(=O)O)=C(CSc4nnnn4C)CS[C@H]23)c2ccc(O)cc2)c[nH]1 | 0.634 ± 0.44 |
| CCN1CCN(C(=O)NC(C(=O)NC2C(=O)N3C(C(=O)O)=C(CSc4nnnn4C)CSC23)c2ccc(O)cc2)C(=O)C1=O (centres undefined) | 0.546 ± 0.35 |
| Nc1nc(/C(=N/O)C(=O)N[C@@H]2C(=O)N3C(C(=O)O)=C(/C=C4\CCN([C@@H]5CCNC5)C4=O)CS[C@H]23)ns1 | 0.57 ± 0.38 |
| CC(NCCCc1cccc(C(F)(F)F)c1)c1cccc2ccccc12.Cl (centres undefined) | 0.58 ± 0.37 |
